Reference: PubChem BioAssay (EPA / NIEHS)
Values joined by “and” are separate entries in the source; they are usually repeats but may differ in a detail not shown here. Identical values can stand only once. A structure can be active in one record and inactive in another. Active and inactive are the calls of the source. Rule for the calls: active = hit-call score of the fitted dose curve at least 0.9, where 1 is the maximum; inactive = score below 0.9.

Read-out: Tissue Factor, F3 (gene 2152)
Test: BSK_LPS_TissueFactor: BioMAP Diversity Plus: LPS Assay for Tissue Factor Biomarker Activity (AID 2283084)
Conditions: primary human HUVEC with PBMC; actives raise or lower the signal
Protocol: BSK_LPS is a cell-based, multiplexed-readout assay that uses umbilical vein endothelium and peripheral blood mononuclear cells, a human vascular primary cell co-culture, with measurements taken at 24 hours after chemical dosing in a 96-well plate.BSK_LPS_TissueFactor is an assay component measured in the BSK_LPS assay. It measures CD142 Tissue Factor antibody related to regulation of gene expression using ELISA technology.Data from the assay component BSK_LPS_TissueFactor was analyzed into 1 assay endpoint. This assay endpoint, BSK_LPS_TissueFactor, was analyzed with bidirectional fitting relative to DMSO as the negative control and baseline of activity. Using a type of binding reporter, gain or loss-of-signal activity can be used to understand changes in the signaling as they relate to the gene F3. Furthermore, this assay endpoint can be referred to as a primary readout, because this assay has produced multiple assay endpoints where this one serves a signaling function. To generalize the intended target to other relatable targets, this assay endpoint is annotated to the cytokine intended target family, where the subfamily is coagulation factor.
The levels of cell surface (or secreted, indicated by the prefix "s") biomarker endpoints were measured by ELISA. Overt cytotoxicity to cells in confluent adherent cultures (all systems other than the BT system) was assessed by measuring total protein levels using sulforhodamine B (SRB) staining in parallel cultures at the time of biomarker measurements, indicated as SRB endpoints. For proliferation assays for adherent cell types, individual cell types are cultured at sub-confluence and relative cell numbers quantified by SRB staining at time points optimized for each system (48 h: 3C and CASM3C systems; 72 h: BT and HDF3CGF systems; 96 h: SAg system). SRB was performed by staining cells with 0.1% SRB after fixation with 10% TCA and reading wells at 560 nm.Viability and proliferation of PBMC (T cells) was quantified by Alamar Blue reduction for the SAg and BT systems. For PBMC viability (referred to as PBMC Cytotoxicity within the assay endpoint names), cells were plated (75,000/well in a 96-well plate) and then chemical samples added for 1 h before addition of activators, SEB and TSST-1 (20 ng/mL final concentration each). Cells were incubated for 90 h. Then, Alamar Blue (20 uL/well) (Invitrogen, Cat DAL1100) was added for 6 h, and the plates were read with a fluorescence microplate reader at 546/580 nm (excitation/emission). For PBMC proliferation, cells were plated and activated as above but incubated for only 16 h prior to addition of Alamar Blue. Plates were read after 6 h.

Q: With `O=C(O)C(F)(F)C(F)(F)C(F)(F)C(F)(F)C(F)(F)C(F)(F)C(F)(F)C(F)(F)C(F)(F)F` as the compound, how does the outcome read?
A: inactive

Q: What about the AC50 of the same compound?
A: 45.6 µM (active) and 50.6 µM (active)

Q: With `COS(=O)(=O)OC` as the compound, how does the outcome read?
A: inactive

Q: With `CC(C)(O)C(=O)Nc1ccc([N+](=O)[O-])c(C(F)(F)F)c1` as the compound, how does the outcome read?
A: inactive

Q: How did the outcome turn out when `Cc1ccccc1[N+](=O)[O-]` was run?
A: inactive

Q: `ClC(Cl)=C(c1ccc(Cl)cc1)c1ccc(Cl)cc1` was tested. Which AC50 did it give?
A: 32.3 µM (active)

Q: `Cc1cc2c3c(c1)C(c1ccccc1)=N[C@@H](NC(=O)c1ccncc1)C(=O)N3CC2` was tested. Which outcome did it give?
A: inactive

Q: Which outcome does the source give for `Cc1cc(-c2ccc(N)c(C)c2)ccc1N` here?
A: inactive

Q: With `CCC(C)(CC)c1cc(NC(=O)c2c(OC)cccc2OC)on1` as the compound, how does the outcome read?
A: inactive

Q: How did the outcome turn out when `C[C@]12CCC(=O)C=C1CC[C@@H]1[C@@H]2CC[C@]2(C)C(=O)CC[C@@H]12` was run?
A: inactive

Q: `Nc1ccc(-c2ccc(N)cc2)cc1` was tested. Which outcome did it give?
A: inactive

Q: For `CC(c1ccc(O)cc1)(c1ccc(O)cc1)c1ccc(O)cc1`, which outcome is on record?
A: inactive

Q: For `Clc1ccc(C(c2ccccc2Cl)C(Cl)(Cl)Cl)cc1` (stereo not given), which AC50 is on record?
A: 23.4 µM (active)

Q: Which outcome does the source give for `O=C(O)C(F)(F)C(F)(F)C(F)(F)C(F)(F)C(F)(F)F` here?
A: inactive

Q: How did the outcome turn out when `N#Cc1ccc(N(CC(N)=O)CC(F)(F)F)cc1C(F)(F)F` was run?
A: inactive

Q: For `O=C(NC(=O)c1c(F)cccc1F)Nc1cc(Cl)c(OC(F)(F)C(F)F)c(Cl)c1`, which outcome is on record?
A: inactive

Q: For `CCCCCCCCOC(=O)c1ccccc1C(=O)OCCCCCCCC`, which outcome is on record?
A: inactive

Q: For `c1cc2ccc3cccc4ccc(c1)c2c34`, which outcome is on record?
A: inactive

Q: For `CC#Cc1cc(C)nc(Nc2ccccc2)n1`, which outcome is on record?
A: inactive

Q: With `Cc1ccccc1O` as the compound, how does the outcome read?
A: inactive

Q: `ClC1=C(Cl)[C@]2(Cl)[C@@H]3[C@@H]4C[C@@H]([C@H]5O[C@@H]45)[C@@H]3[C@@]1(Cl)C2(Cl)Cl` was tested. Which outcome did it give?
A: inactive

Q: How did the outcome turn out when `COc1ccc(O)c(C(C)(C)C)c1` was run?
A: inactive

Q: With `CCCCCCOC(=O)c1ccccc1C(=O)OCCCCCC` as the compound, how does the outcome read?
A: inactive

Q: With `O=C(O)C(F)(F)C(F)(F)C(F)(F)C(F)(F)C(F)(F)C(F)(F)C(F)(F)C(F)(F)F` as the compound, how does the outcome read?
A: inactive

Q: With `Oc1c(Cl)c(Cl)c(Cl)c(Cl)c1Cl` as the compound, how does the AC50 read?
A: 32.4 µM (active)

Q: And the outcome?
A: inactive

Q: With `Sc1ccccc1` as the compound, how does the outcome read?
A: inactive

Q: `CCCCCCCCCc1ccc(O)cc1` was tested. Which AC50 did it give?
A: 31.3 µM (active)

Q: Which outcome does the source give for `CCC(C)(c1ccc(O)cc1)c1ccc(O)cc1` here?
A: inactive

Q: How did the outcome turn out when `CC1=C2C[C@H]3[C@@H](CC=C4C[C@@H](O)CC[C@@]43C)[C@@H]2CC[C@]12O[C@@H]1C[C@H](C)CN[C@H]1[C@H]2C` was run?
A: inactive

Q: For `O=C(N[C@H]1CN2CCC1CC2)c1cc2ccoc2cn1`, which outcome is on record?
A: inactive

Q: Which outcome does the source give for `CCC(C)c1cc([N+](=O)[O-])cc([N+](=O)[O-])c1O` (stereo not given) here?
A: inactive

Q: `O=NN(c1ccccc1)c1ccccc1` was tested. Which outcome did it give?
A: inactive

Q: What does the source list for `NS(=O)(=O)C(F)(F)C(F)(F)C(F)(F)C(F)(F)C(F)(F)C(F)(F)C(F)(F)C(F)(F)F`?
A: AC50: 44.6 µM (active); outcome: inactive

Q: For `C=CC(N)=O`, which outcome is on record?
A: inactive

Q: For `C=CC(=O)NCNC(=O)C=C`, which outcome is on record?
A: inactive

Q: How did the outcome turn out when `C1CC2OC2CC1C1CO1` (stereo not given) was run?
A: inactive

Q: How did the outcome turn out when `Clc1ccc(Cl)cc1` was run?
A: inactive

Q: For `Clc1ccc(C(Cl)(Cl)Cl)cc1`, which outcome is on record?
A: inactive
